Assay in all cases: DAPPL (digital affinity profiling via proximity ligation, sequencing); 10 mM Tris-HCl pH 7.5, 50 mM NaCl, 1 mM DTT, 4% glycerol, room temperature, 30 min; GST-TFs on glutathione beads, 16-mer random dsDNA library, 0.1% formaldehyde crosslink after washing; high values mean tight binding
What all share (conditions): protein: recombinant; tags: N-terminal GST; dsDNA, one strand shown

One experiment concerns the target T1, ELK1 (Homo sapiens, UniProt P19419 1-428).
T1 sequence: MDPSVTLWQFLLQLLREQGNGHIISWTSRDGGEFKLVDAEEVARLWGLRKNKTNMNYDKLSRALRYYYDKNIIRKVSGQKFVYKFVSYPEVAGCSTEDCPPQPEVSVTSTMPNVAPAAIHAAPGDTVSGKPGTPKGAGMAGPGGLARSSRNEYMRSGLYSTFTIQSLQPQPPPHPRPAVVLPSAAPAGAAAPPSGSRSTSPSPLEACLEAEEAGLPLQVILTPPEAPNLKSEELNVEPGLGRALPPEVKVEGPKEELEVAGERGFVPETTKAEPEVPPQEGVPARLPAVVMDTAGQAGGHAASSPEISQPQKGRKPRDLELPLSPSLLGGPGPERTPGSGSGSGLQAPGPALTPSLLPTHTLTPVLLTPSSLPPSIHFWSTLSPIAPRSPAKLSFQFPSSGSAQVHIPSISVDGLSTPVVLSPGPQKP
The essentials: (§1)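 GST fusions of human transcription factors were expressed in yeast and captured with glutathione beads. Once given DNA barcodes and pooled alongside a tag-only sample, they were incubated for 30 min at room temperature with 200 nmole of a random double-stranded 16-mer DNA library in Tris/NaCl/DTT/glycerol buffer, then washed, crosslinked (0.1% formaldehyde), proximity-ligated, PCR-amplified and sequenced on an Illumina NextSeq500. The binding signal of each hexamer is its read frequency for a factor divided by its frequency for the tag-only sample.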

A further experiment has as its target T2, GABPA (Homo sapiens, UniProt Q06546 1-454).
T2 sequence: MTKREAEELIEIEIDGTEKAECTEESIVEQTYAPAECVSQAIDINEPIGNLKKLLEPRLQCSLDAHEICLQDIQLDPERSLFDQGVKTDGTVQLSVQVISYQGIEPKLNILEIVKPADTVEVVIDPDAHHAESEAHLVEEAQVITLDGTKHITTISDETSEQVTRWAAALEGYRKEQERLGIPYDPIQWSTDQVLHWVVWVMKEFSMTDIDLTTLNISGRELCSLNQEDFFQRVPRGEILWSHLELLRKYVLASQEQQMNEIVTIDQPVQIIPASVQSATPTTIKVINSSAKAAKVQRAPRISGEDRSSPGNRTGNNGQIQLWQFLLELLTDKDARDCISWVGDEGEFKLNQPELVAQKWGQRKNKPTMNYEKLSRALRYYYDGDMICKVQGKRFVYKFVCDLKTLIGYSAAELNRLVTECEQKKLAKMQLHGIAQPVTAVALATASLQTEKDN
The essentials: as §1

The next experiment concerns the target T3, ERG (Homo sapiens, UniProt P11308 1-479).
T3 sequence: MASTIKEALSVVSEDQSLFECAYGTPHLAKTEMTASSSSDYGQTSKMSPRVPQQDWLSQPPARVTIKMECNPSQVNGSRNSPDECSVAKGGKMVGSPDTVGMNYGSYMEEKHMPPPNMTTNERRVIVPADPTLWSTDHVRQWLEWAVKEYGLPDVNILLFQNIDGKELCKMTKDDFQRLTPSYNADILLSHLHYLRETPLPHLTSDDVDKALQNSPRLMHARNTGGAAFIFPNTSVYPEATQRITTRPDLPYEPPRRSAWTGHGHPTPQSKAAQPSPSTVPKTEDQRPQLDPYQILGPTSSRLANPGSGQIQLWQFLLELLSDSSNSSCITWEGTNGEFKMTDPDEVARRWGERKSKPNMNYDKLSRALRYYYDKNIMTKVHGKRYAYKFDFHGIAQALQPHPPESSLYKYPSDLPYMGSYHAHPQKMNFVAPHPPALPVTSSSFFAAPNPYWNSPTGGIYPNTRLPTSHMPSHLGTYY
The method in brief: as §1

In a further experiment the target is ELF1 (Homo sapiens, UniProt P32519 1-619). The method in brief: as §1
ELF1, sequence (P32519 whole entry): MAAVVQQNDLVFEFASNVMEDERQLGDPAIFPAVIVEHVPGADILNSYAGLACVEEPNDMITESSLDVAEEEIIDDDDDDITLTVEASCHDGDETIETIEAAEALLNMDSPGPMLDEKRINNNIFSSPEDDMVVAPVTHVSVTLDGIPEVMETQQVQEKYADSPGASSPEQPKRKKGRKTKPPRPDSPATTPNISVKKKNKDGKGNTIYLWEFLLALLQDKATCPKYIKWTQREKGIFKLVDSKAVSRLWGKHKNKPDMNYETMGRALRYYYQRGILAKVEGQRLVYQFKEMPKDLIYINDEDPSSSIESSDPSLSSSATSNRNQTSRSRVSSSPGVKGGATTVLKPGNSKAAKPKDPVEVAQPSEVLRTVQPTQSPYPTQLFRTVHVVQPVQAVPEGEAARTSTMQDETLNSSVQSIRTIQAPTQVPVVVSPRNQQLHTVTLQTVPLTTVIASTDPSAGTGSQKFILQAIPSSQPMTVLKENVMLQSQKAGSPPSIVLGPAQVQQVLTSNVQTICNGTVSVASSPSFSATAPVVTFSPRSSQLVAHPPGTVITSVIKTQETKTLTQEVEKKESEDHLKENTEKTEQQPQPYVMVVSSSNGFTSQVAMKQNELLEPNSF
In another experiment the target is T4, EHF (Homo sapiens, UniProt Q9NZC4 1-300).
T4 sequence: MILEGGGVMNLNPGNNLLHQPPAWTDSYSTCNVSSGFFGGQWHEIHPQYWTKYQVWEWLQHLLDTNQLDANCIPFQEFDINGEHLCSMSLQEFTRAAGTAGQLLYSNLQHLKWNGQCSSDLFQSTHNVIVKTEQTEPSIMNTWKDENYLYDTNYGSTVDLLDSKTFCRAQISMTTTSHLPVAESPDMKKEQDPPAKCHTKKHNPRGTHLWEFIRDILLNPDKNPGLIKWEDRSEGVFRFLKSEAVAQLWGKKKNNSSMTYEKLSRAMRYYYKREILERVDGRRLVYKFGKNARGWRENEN
The method in brief: as §1

The target of a further experiment is SPIB (Homo sapiens, UniProt Q01892 1-262). The method in brief: as §1
SPIB, sequence (Q01892 whole entry): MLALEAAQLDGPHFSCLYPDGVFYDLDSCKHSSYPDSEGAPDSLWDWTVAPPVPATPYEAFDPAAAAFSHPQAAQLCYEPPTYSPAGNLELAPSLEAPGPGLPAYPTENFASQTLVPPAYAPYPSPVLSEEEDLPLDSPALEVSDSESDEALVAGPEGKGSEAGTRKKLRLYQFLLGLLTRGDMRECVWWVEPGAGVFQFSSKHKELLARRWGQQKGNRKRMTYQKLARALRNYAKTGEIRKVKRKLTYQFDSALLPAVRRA
In another experiment the target is T5, FEV (Homo sapiens, UniProt Q99581 1-238).
T5 sequence: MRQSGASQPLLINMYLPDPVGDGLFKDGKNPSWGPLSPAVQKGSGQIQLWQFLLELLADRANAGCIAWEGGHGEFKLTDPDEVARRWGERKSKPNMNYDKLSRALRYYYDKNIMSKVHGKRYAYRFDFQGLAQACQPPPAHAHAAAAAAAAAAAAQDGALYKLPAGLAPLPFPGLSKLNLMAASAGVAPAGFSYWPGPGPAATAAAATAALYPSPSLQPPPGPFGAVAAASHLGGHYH
The essentials: as §1

In a further experiment the target is ETV5 (Homo sapiens, UniProt P41161 1-510). The method in brief:
as §1

The target in the next experiment is ELF4 (Homo sapiens, UniProt Q99607 1-663). The essentials: as §1
ELF4, sequence (Q99607 whole entry): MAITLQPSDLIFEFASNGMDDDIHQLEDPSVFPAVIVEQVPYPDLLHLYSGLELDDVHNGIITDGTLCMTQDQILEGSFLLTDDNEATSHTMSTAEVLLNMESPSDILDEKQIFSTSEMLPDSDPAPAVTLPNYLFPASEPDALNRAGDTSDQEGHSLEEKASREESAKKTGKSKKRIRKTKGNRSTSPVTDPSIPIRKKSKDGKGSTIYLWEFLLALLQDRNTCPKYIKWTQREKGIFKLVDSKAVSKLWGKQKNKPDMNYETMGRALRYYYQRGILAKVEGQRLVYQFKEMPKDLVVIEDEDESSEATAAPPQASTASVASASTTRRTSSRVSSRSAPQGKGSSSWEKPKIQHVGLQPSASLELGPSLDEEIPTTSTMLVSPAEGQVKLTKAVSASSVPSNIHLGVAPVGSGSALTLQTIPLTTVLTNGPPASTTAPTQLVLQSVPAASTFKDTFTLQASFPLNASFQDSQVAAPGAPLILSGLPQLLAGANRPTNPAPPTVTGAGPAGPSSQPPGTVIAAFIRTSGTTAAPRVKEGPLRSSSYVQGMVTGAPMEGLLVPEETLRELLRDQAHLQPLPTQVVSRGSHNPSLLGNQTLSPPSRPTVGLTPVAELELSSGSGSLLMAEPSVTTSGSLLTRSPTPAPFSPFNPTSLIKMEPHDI
The next experiment deals with T6, ELK4 (Homo sapiens, UniProt P28324-2 1-405).
T6 sequence: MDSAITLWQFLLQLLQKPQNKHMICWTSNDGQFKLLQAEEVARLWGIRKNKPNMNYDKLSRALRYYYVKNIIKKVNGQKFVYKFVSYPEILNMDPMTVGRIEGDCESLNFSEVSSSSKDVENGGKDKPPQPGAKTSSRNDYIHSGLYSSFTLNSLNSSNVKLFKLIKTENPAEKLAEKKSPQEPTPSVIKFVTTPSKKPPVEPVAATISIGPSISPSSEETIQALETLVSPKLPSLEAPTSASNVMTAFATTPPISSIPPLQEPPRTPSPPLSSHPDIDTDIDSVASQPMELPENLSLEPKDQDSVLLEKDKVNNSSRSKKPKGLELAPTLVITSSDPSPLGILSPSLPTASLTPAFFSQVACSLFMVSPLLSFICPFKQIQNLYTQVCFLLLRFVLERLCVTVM
The essentials:
as §1

In another experiment the target is T7, ELF3 (Homo sapiens, UniProt P78545 1-371).
T7 sequence: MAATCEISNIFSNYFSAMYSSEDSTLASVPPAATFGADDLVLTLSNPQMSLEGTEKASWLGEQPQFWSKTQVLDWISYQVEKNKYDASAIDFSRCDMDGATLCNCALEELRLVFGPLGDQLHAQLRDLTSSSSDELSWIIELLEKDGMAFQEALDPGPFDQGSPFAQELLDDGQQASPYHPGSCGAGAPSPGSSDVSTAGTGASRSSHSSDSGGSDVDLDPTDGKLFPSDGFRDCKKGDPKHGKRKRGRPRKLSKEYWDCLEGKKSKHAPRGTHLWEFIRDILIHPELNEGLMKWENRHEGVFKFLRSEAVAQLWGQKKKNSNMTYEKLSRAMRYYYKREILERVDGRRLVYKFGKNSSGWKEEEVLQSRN
The method in brief:
as §1

The target in a further experiment is ETV1 (Homo sapiens, UniProt P50549 1-477). The essentials:
as §1

The target of another experiment is T8, ERF (Homo sapiens, UniProt P50548 1-548).
T8 sequence: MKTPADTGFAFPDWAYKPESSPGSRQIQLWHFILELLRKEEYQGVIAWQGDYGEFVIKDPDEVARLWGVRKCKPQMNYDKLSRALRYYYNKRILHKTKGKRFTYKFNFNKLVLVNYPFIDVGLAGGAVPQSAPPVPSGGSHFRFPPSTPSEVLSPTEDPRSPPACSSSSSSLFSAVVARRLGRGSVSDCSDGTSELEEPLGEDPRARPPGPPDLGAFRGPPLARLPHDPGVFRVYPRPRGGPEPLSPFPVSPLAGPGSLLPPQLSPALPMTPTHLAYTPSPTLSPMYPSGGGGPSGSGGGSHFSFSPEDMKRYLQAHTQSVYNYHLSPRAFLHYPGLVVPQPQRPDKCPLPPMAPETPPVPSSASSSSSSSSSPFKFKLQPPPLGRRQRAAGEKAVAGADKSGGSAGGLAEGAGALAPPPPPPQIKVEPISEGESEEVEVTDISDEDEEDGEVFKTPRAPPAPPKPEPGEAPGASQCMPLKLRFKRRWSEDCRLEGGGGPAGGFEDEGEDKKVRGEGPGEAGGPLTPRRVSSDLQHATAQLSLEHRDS
The method in brief: as §1

Another experiment concerns the target T9, ETV3L (Homo sapiens, UniProt Q6ZN32 1-361).
T9 sequence: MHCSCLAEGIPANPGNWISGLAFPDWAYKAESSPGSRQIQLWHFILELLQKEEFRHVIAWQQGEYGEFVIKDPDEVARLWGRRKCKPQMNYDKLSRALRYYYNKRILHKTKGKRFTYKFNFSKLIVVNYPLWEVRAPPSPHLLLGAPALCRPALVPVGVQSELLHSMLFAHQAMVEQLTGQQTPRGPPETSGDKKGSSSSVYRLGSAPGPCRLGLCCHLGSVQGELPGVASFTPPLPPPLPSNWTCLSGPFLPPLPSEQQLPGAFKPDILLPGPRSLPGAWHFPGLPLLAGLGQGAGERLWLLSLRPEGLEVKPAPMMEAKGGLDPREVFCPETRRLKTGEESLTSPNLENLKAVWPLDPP
The method in brief:
as §1

The next experiment concerns the target T10, ETS2 (Homo sapiens, UniProt P15036 1-469).
T10 sequence: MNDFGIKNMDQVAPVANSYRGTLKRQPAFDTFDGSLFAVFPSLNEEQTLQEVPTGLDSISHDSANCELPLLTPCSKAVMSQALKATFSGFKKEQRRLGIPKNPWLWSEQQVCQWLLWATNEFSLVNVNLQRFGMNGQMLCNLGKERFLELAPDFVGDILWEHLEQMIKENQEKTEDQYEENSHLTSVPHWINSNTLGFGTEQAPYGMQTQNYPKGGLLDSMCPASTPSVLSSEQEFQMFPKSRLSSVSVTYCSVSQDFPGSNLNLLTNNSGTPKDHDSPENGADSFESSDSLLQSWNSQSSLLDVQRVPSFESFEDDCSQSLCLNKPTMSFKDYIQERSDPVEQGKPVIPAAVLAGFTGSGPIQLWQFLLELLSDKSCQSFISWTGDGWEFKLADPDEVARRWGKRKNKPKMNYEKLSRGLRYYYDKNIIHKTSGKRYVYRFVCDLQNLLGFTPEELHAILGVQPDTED
The essentials: as §1

The next experiment deals with T11, SPDEF (Homo sapiens, UniProt O95238 1-335).
T11 sequence: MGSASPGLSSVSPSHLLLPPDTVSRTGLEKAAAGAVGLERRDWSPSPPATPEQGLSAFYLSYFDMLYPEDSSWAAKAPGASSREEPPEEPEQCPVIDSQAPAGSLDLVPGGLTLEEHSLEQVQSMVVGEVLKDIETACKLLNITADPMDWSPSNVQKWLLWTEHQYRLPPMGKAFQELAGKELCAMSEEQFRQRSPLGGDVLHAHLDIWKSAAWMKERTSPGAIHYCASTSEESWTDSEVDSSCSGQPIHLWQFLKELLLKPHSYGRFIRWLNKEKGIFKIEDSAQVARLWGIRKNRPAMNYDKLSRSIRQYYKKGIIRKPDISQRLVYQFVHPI
The essentials:
as §1

The next experiment deals with T12, ETV7 (Homo sapiens, UniProt Q9Y603 1-341).
T12 sequence: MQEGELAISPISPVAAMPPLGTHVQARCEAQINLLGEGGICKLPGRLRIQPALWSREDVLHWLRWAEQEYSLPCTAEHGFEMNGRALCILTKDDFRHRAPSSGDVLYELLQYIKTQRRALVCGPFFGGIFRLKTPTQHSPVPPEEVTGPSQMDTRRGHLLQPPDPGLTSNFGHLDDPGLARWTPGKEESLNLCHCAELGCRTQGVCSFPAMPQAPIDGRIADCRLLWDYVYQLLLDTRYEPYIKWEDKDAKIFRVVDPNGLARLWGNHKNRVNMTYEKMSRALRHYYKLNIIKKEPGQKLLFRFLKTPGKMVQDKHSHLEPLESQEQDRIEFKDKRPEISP
The essentials: as §1

In the next experiment the target is T13, ETV3 (Homo sapiens, UniProt P41162-2 1-143).
T13 sequence: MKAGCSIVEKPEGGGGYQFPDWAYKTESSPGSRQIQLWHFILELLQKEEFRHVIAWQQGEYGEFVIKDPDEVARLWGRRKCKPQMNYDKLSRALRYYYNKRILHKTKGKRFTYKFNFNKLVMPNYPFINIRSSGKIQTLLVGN
The essentials: as §1

A further experiment addresses ETV6 (Homo sapiens, UniProt P41212 1-452). The method in brief:
as §1

The values below come from publication PMC7862700, “An all-to-all approach to the identification of sequence-specific readers for epigenetic DNA modifications on cytosine”.

ETV1, sequence (P50549 whole entry): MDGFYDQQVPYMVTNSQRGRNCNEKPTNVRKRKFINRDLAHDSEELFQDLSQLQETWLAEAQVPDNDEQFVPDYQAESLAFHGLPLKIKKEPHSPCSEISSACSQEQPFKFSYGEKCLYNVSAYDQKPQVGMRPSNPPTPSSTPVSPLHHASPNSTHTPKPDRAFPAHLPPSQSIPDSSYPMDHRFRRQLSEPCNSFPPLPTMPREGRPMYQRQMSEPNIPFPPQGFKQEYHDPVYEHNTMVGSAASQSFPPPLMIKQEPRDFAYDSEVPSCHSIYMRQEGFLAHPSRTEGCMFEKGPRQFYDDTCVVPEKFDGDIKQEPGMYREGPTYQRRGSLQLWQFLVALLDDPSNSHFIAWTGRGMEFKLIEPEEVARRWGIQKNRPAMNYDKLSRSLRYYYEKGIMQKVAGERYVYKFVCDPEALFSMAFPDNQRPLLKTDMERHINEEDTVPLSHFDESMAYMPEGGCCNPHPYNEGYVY
ETV5, sequence (P41161 whole entry): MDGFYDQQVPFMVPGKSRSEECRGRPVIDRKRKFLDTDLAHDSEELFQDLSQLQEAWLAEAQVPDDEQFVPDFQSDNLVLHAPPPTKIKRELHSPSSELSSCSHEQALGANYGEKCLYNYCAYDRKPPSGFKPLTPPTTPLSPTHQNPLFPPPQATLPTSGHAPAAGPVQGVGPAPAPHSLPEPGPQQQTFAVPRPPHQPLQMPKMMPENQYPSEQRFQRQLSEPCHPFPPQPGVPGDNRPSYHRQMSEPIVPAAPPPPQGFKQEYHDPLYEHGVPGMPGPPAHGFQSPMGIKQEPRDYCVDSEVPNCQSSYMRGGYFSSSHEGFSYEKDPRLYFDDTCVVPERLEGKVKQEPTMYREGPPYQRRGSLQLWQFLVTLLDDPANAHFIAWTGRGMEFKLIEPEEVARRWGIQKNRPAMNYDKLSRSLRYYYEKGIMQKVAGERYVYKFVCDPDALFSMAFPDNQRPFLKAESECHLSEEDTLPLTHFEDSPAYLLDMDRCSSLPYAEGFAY
ETV6, sequence (P41212 whole entry): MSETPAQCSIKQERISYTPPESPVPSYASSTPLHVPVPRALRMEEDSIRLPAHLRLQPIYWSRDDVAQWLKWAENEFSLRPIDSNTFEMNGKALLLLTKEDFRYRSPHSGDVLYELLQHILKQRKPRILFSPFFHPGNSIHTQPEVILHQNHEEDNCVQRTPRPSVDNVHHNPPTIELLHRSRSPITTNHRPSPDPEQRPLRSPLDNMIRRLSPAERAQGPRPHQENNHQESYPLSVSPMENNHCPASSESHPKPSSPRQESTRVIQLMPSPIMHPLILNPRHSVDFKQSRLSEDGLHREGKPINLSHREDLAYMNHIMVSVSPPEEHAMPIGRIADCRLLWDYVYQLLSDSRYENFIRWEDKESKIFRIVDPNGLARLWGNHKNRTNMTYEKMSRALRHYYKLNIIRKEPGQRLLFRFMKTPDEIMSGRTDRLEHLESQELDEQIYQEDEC

Turning to GTTGTT, the binding signal is 1.12 fold enrichment (6-mer frequency, TF over GST control) with ELK1; 1.04 fold enrichment (6-mer frequency, TF over GST control) with GABPA; 1.02 fold enrichment (6-mer frequency, TF over GST control) with ERG; 1.09 fold enrichment (6-mer frequency, TF over GST control) in the experiment with ELF1; 1.12 fold enrichment (6-mer frequency, TF over GST control) with EHF; 1.22 fold enrichment (6-mer frequency, TF over GST control) with SPIB. The binding signal was 1.1 fold enrichment (6-mer frequency, TF over GST control) with FEV; 1.02 fold enrichment (6-mer frequency, TF over GST control) with ETV5; 1.04 fold enrichment (6-mer frequency, TF over GST control) in the experiment with ELF4; 1.33 fold enrichment (6-mer frequency, TF over GST control) with ELK4; 1.13 fold enrichment (6-mer frequency, TF over GST control) in the experiment with ELF3; 1.14 fold enrichment (6-mer frequency, TF over GST control) with ETV1. The binding signal in the experiment with ERF is 1.06 fold enrichment (6-mer frequency, TF over GST control); with ETV3L it was 1.14 fold enrichment (6-mer frequency, TF over GST control); in the experiment with ETS2, 1.06 fold enrichment (6-mer frequency, TF over GST control); in the experiment with SPDEF it was 1.12 fold enrichment (6-mer frequency, TF over GST control); with ETV7 it was 1.25 fold enrichment (6-mer frequency, TF over GST control); with ETV3, 1.11 fold enrichment (6-mer frequency, TF over GST control). Besides, the binding signal with ETV6 was 1.09 fold enrichment (6-mer frequency, TF over GST control).
